# Results reported in article PMC5540273 (PLoS ONE, 2017).
# Read-outs that look alike come from different tables or passages of the source.
# Assays:
# GRK4 = settings: concentration: 1 μM, replicates: in singlicate; n = 1
# GRK7 = settings: concentration: 1 μM, replicates: in singlicate; n = 1
# GSK3A = settings: concentration: 1 μM, replicates: in singlicate; n = 1
# GSK3B = settings: n = 1
# HASPIN = system: T1, HASPIN; settings: concentration: 1 μM, replicates: in singlicate; n = 1
# T1 construct: gene GSG2
# HCK = settings: concentration: 1 μM, replicates: in singlicate; n = 1
# HIPK1 = settings: concentration: 1 μM, replicates: in singlicate; n = 1
# HIPK2 = settings: concentration: 1 μM, replicates: in singlicate; n = 1
# HIPK3 = settings: concentration: 1 μM, replicates: in singlicate; n = 1
# HIPK4 = settings: concentration: 1 μM, replicates: in singlicate; n = 1
# HPK1 = settings: concentration: 1 μM, replicates: in singlicate; n = 1
# HUNK = settings: concentration: 1 μM, replicates: in singlicate; n = 1
# ICK = settings: concentration: 1 μM, replicates: in singlicate; n = 1
# IGF1R = settings: concentration: 1 μM, replicates: in singlicate; n = 1
# IKK-alpha = system: T2, IKK-alpha; settings: concentration: 1 μM, replicates: in singlicate; n = 1
# T2 construct: gene CHUK
# IKK-beta = system: T3, IKK-beta; settings: concentration: 1 μM, replicates: in singlicate; n = 1
# T3 construct: gene IKBKB
# IKK-epsilon = system: T4, IKK-epsilon; settings: concentration: 1 μM, replicates: in singlicate; n = 1
# T4 construct: gene IKBKE
# INSRR = settings: concentration: 1 μM, replicates: in singlicate; n = 1
# INSR = settings: concentration: 1 μM, replicates: in singlicate; n = 1
# IRAK1 = settings: concentration: 1 μM, replicates: in singlicate; n = 1
# [1] = concentration: 1 μM, replicates: in singlicate
# 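Note: KINOMEscan kinase panel screen.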
structure (smiles),measurement,setting,value
O=C(Nc1n[nH]c2cc(-c3cccc(F)c3)ccc12)C1CC1 [SB-735464],%Inh,GRK4,38%
same,%Inh,GRK7,6%
same,%Inh,GSK3A,43%
same,%Inh,GSK3B; 1 µM,22%
same,%Inh,HASPIN,30%
same,%Inh,HCK,0%
same,%Inh,HIPK1,7%
same,%Inh,HIPK2,22%
same,%Inh,HIPK3,31%
same,%Inh,HIPK4,9%
same,%Inh,HPK1,0%
same,%Inh,HUNK,0%
same,%Inh,ICK,34%
same,%Inh,IGF1R,0%
same,%Inh,IKK-alpha,25%
same,%Inh,IKK-beta,37%
same,%Inh,IKK-epsilon,14%
same,%Inh,INSRR,2%
same,%Inh,INSR,9%
same,%Inh,IRAK1,10%
Fc1ccc(-c2nn3c(OCC(F)(F)F)cccc3c2-c2ccncc2)cc1 [GW514784],%Inh,GRK4,0%
same,%Inh,GRK7,0%
same,%Inh,GSK3A,10%
same,%Inh,GSK3B; [1],0%
same,%Inh,HASPIN,67%
same,%Inh,HCK,0%
same,%Inh,HIPK1,0%
same,%Inh,HIPK2,0%
same,%Inh,HIPK3,5%
same,%Inh,HIPK4,0%
same,%Inh,HPK1,6%
same,%Inh,HUNK,31%
same,%Inh,ICK,0%
same,%Inh,IGF1R,0%
same,%Inh,IKK-alpha,0%
same,%Inh,IKK-beta,0%
same,%Inh,IKK-epsilon,22%
same,%Inh,INSRR,0%
same,%Inh,INSR,0%
same,%Inh,IRAK1,19%
O=C(NOCC1CC1)c1ccc(F)c(F)c1Nc1ccc(I)cc1Cl,%Inh,GRK4,0%
same,%Inh,GRK7,0%
same,%Inh,GSK3A,0%
same,%Inh,GSK3B; [1],0%
same,%Inh,HASPIN,30%
same,%Inh,HCK,0%
same,%Inh,HIPK1,0%
same,%Inh,HIPK2,0%
same,%Inh,HIPK3,0%
same,%Inh,HIPK4,0%
same,%Inh,HPK1,12%
same,%Inh,HUNK,0%
same,%Inh,ICK,100%
same,%Inh,IGF1R,0%
same,%Inh,IKK-alpha,46%
same,%Inh,IKK-beta,35%
same,%Inh,IKK-epsilon,0%
same,%Inh,INSRR,0%
same,%Inh,INSR,0%
same,%Inh,IRAK1,0%
N#Cc1ccc(-c2cc(-c3c[nH]nc3-c3ccccn3)ccn2)cc1 [GW693028],%Inh,GRK4,3%
same,%Inh,GRK7,0%
same,%Inh,GSK3A,12%
same,%Inh,GSK3B; [1],4%
same,%Inh,HASPIN,0%
same,%Inh,HCK,0%
same,%Inh,HIPK1,0%
same,%Inh,HIPK2,0%
same,%Inh,HIPK3,0%
same,%Inh,HIPK4,0%
same,%Inh,HPK1,38%
same,%Inh,HUNK,0%
same,%Inh,ICK,11%
same,%Inh,IGF1R,22%
same,%Inh,IKK-alpha,25%
same,%Inh,IKK-beta,19%
same,%Inh,IKK-epsilon,0%
same,%Inh,INSRR,0%
same,%Inh,INSR,1%
same,%Inh,IRAK1,39%
Cc1ccc(NC(=O)c2ccnc(N3CCN(C)CC3)c2)cc1-c1ccc(C(=O)NCC2CC2)cc1 [GW775604],%Inh,GRK4,15%
same,%Inh,GRK7,0%
same,%Inh,GSK3A,0%
same,%Inh,GSK3B; [1],0%
same,%Inh,HASPIN,0%
same,%Inh,HCK,9%
same,%Inh,HIPK1,0%
same,%Inh,HIPK2,0%
same,%Inh,HIPK3,0%
same,%Inh,HIPK4,0%
same,%Inh,HPK1,0%
same,%Inh,HUNK,34%
same,%Inh,ICK,0%
same,%Inh,IGF1R,0%
same,%Inh,IKK-alpha,0%
same,%Inh,IKK-beta,0%
same,%Inh,IKK-epsilon,0%
same,%Inh,INSRR,0%
same,%Inh,INSR,0%
same,%Inh,IRAK1,0%
O=c1cc(N2CCOCC2)nc2n(Cc3cccc(C(F)(F)F)c3)ccn12 [GSK2297543],%Inh,GRK4,0%
same,%Inh,GRK7,0%
same,%Inh,GSK3A,6%
same,%Inh,GSK3B; [1],3%
same,%Inh,HASPIN,0%
same,%Inh,HCK,0%
same,%Inh,HIPK1,18%
same,%Inh,HIPK2,0%
same,%Inh,HIPK3,7%
same,%Inh,HIPK4,1%
same,%Inh,HPK1,20%
same,%Inh,HUNK,41%
same,%Inh,ICK,0%
same,%Inh,IGF1R,0%
same,%Inh,IKK-alpha,0%
same,%Inh,IKK-beta,0%
same,%Inh,IKK-epsilon,7%
same,%Inh,INSRR,0%
same,%Inh,INSR,14%
same,%Inh,IRAK1,0%
CN(C1=C(c2ccccc2)C(=O)NC1=O)c1ccccc1 [SB-334860],%Inh,GRK4,0%
same,%Inh,GRK7,0%
same,%Inh,GSK3A,13%
same,%Inh,GSK3B; 1 µM,0%
same,%Inh,HASPIN,0%
same,%Inh,HCK,0%
same,%Inh,HIPK1,3%
same,%Inh,HIPK2,0%
same,%Inh,HIPK3,15%
same,%Inh,HIPK4,2%
same,%Inh,HPK1,0%
same,%Inh,HUNK,0%
same,%Inh,ICK,13%
same,%Inh,IGF1R,12%
same,%Inh,IKK-alpha,0%
same,%Inh,IKK-beta,0%
same,%Inh,IKK-epsilon,27%
same,%Inh,INSRR,0%
same,%Inh,INSR,5%
same,%Inh,IRAK1,0%
COCCNC(=O)c1ccc(-c2cc(C(=O)NC3CC3)cc(F)c2C)cc1 [GW868318],%Inh,GRK4,7%
same,%Inh,GRK7,28%
same,%Inh,GSK3A,0%
same,%Inh,GSK3B; [1],42%
same,%Inh,HASPIN,0%
same,%Inh,HCK,24%
same,%Inh,HIPK1,23%
same,%Inh,HIPK2,15%
same,%Inh,HIPK3,35%
same,%Inh,HIPK4,17%
same,%Inh,HPK1,4%
same,%Inh,HUNK,7%
same,%Inh,ICK,40%
same,%Inh,IGF1R,3%
same,%Inh,IKK-alpha,36%
same,%Inh,IKK-beta,29%
same,%Inh,IKK-epsilon,4%
same,%Inh,INSRR,19%
same,%Inh,INSR,10%
same,%Inh,IRAK1,37%
CCc1nc(-c2cccc(C)c2)c(-c2ccnc(NCc3ccccc3)c2)s1,%Inh,GRK4,9%
same,%Inh,GRK7,0%
same,%Inh,GSK3A,12%
same,%Inh,GSK3B; [1],0%
same,%Inh,HASPIN,41%
same,%Inh,HCK,5%
same,%Inh,HIPK1,21%
same,%Inh,HIPK2,0%
same,%Inh,HIPK3,0%
same,%Inh,HIPK4,7%
same,%Inh,HPK1,0%
same,%Inh,HUNK,0%
same,%Inh,ICK,0%
same,%Inh,IGF1R,0%
same,%Inh,IKK-alpha,15%
same,%Inh,IKK-beta,2%
same,%Inh,IKK-epsilon,0%
same,%Inh,INSRR,9%
same,%Inh,INSR,0%
same,%Inh,IRAK1,0%
Nc1nccc(-c2c(-c3ccc(F)cc3)ncn2C2CCN(CC(F)(F)F)CC2)n1 [SB-236560],%Inh,GRK4,10%
same,%Inh,GRK7,2%
same,%Inh,GSK3A,0%
same,%Inh,GSK3B; [1],0%
same,%Inh,HASPIN,36%
same,%Inh,HCK,0%
same,%Inh,HIPK1,27%
same,%Inh,HIPK2,57%
same,%Inh,HIPK3,0%
same,%Inh,HIPK4,0%
same,%Inh,HPK1,48%
same,%Inh,HUNK,0%
same,%Inh,ICK,63%
same,%Inh,IGF1R,0%
same,%Inh,IKK-alpha,7%
same,%Inh,IKK-beta,0%
same,%Inh,IKK-epsilon,54%
same,%Inh,INSRR,21%
same,%Inh,INSR,0%
same,%Inh,IRAK1,29%
